The source of these data is the supplement of paper PMC9023506.

Structures can show the parent of a compound that is named as a salt.

This experiment deals with Danio rerio larvae (5 dpf). Briefly: excitability to 1-s acoustic pulses, difference vs DMSO (percentage points (treated minus DMSO)); higher = more of the behaviour than the DMSO vehicle control. Particulars: 10 µM; exposure time: 3 h pre-incubation + 3 h imaging. As for the experimental part:
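5-dpf wild-type zebrafish larvae were imaged in 96-well plates. They were treated with 190 Tocris FDA-approved drugs at 10 µM (1 µl/ml DMSO) for 3 h before and 3 h during imaging at 28.5 °C, 48 larvae per drug. Automated image analysis gave % time moving and optomotor responses. Values are drug group mean minus DMSO vehicle mean (n=844), in percentage points, for 10 behaviours.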
With `CC(C)c1nc(CN(C)C(=O)N[C@H](C(=O)N[C@@H](Cc2ccccc2)C[C@H](O)[C@H](Cc2ccccc2)NC(=O)OCc2cncs2)C(C)C)cs1` [Ritonavir], the “excitability to 1-s acoustic pulses” value was determined as 7.52.

With `COc1ccccc1OCC(O)CN1CCN(CC(=O)Nc2c(C)cccc2C)CC1` (stereo not given) [Ranolazine dihydrochloride], the “excitability to 1-s acoustic pulses” value amounted to 1.94.

For `CCC(=O)O[C@]1(C(=O)SCF)[C@H](C)C[C@H]2[C@@H]3C[C@H](F)C4=CC(=O)C=C[C@]4(C)[C@@]3(F)[C@@H](O)C[C@@]21C` [Fluticasone propionate], the “excitability to 1-s acoustic pulses” value amounted to 1.18.

In the case of `CCCCCCCCc1ccc(CCC(N)(CO)CO)cc1`, the “excitability to 1-s acoustic pulses” value came out at 14.4.

Consider `Nc1ncn([C@@H]2O[C@H](CO)[C@@H](O)[C@H]2O)c(=O)n1` [5-Azacytidine], for which the “excitability to 1-s acoustic pulses” value is -3.59.

Turning to `NS(=O)(=O)c1cc2c(cc1Cl)NC(C1CC3C=CC1C3)NS2(=O)=O` (stereo not given) [Cyclothiazide], the “excitability to 1-s acoustic pulses” value turned out to be 0.586.

With `CCCCC(=O)N(Cc1ccc(-c2ccccc2-c2nnn[nH]2)cc1)[C@H](C(=O)O)C(C)C` [Valsartan], the “excitability to 1-s acoustic pulses” value was -1.54.

For `CCOC(=O)C1=C(C)NC(C)=C(C(=O)OC)C1c1cccc(Cl)c1Cl` (stereo not given) [Felodipine], the “excitability to 1-s acoustic pulses” value was -13.3.

Consider `CC(C)COCC(CN(Cc1ccccc1)c1ccccc1)N1CCCC1` (stereo not given) [Bepridil hydrochloride], for which the “excitability to 1-s acoustic pulses” value turned out to be 15.

On to `COc1ccc([C@@H]2Sc3ccccc3N(CCN(C)C)C(=O)[C@@H]2OC(C)=O)cc1` [Diltiazem hydrochloride], for which the “excitability to 1-s acoustic pulses” value amounted to 1.38.

In the case of `Clc1ccc(COC(Cn2ccnc2)c2ccc(Cl)cc2Cl)c(Cl)c1` (stereo not given) [Miconazole nitrate], the “excitability to 1-s acoustic pulses” value was -0.632.

In the case of `Nc1nc(NC2CC2)c2ncn([C@H]3C=C[C@@H](CO)C3)c2n1` [Abacavir hemisulfate], the “excitability to 1-s acoustic pulses” value is -1.97.

With `CC[C@H](C)C(=O)O[C@H]1C[C@@H](C)C=C2C=C[C@H](C)[C@H](CC[C@@H]3C[C@@H](O)CC(=O)O3)[C@H]21` [Lovastatin], the “excitability to 1-s acoustic pulses” value was determined as 12.6.

In the case of `CCCC1O[C@@H]2C[C@H]3[C@@H]4CCC5=CC(=O)C=C[C@]5(C)[C@H]4[C@@H](O)C[C@]3(C)[C@]2(C(=O)CO)O1` (stereo not given in full) [Budesonide], the “excitability to 1-s acoustic pulses” value is -1.66.

With `NC(=O)OCC(COC(N)=O)c1ccccc1` [Felbamate], the “excitability to 1-s acoustic pulses” value was -4.78.

Turning to `CCOC(=O)N1CCC(=C2c3ccc(Cl)cc3CCc3cccnc32)CC1` [Loratidine], the “excitability to 1-s acoustic pulses” value was -6.95.

`CC(=O)O[C@H]1C(=O)[C@@]2(C)[C@H]([C@H](OC(=O)c3ccccc3)[C@]3(O)C[C@H](OC(=O)[C@H](O)[C@@H](NC(=O)c4ccccc4)c4ccccc4)C(C)=C1C3(C)C)[C@]1(OC(C)=O)CO[C@@H]1C[C@@H]2O` [Taxol]: the “excitability to 1-s acoustic pulses” value is -0.779.

Turning to `COC(=O)C1=C(C)NC(C)=C(C(=O)OC(C)C)C1c1cccc2nonc12` (stereo not given) [Isradipine], the “excitability to 1-s acoustic pulses” value is 19.8.

As to `Nc1nc2[nH]cc(CCc3ccc(C(=O)N[C@@H](CCC(=O)O)C(=O)O)cc3)c2c(=O)[nH]1` [Pemetrexed], the “excitability to 1-s acoustic pulses” value worked out at 2.29.

Turning to `CC(C)c1nc(N(C)S(C)(=O)=O)nc(-c2ccc(F)cc2)c1/C=C/[C@@H](O)C[C@@H](O)CC(=O)O` [Rosuvastatin calcium], the “excitability to 1-s acoustic pulses” value was -0.497.

`Nc1ncn([C@H]2C[C@H](O)[C@@H](CO)O2)c(=O)n1` [Decitabine]: the “excitability to 1-s acoustic pulses” value was 6.23.

For the compound `COc1c(C)c2c(c(O)c1C/C=C(\C)CCC(=O)O)C(=O)OC2` [Mycophenolic acid], the “excitability to 1-s acoustic pulses” value was 0.774.

With `COCCc1ccc(OCC(O)CNC(C)C)cc1` (stereo not given) [Metoprolol tartrate], the “excitability to 1-s acoustic pulses” value was -8.67.

For `CN1CC2c3ccccc3Oc3ccc(Cl)cc3C2C1` (stereo not given) [Asenapine maleate], the “excitability to 1-s acoustic pulses” value turned out to be 15.

With `CCCN(CCC)S(=O)(=O)c1ccc(C(=O)O)cc1` [Probenecid], the “excitability to 1-s acoustic pulses” value came to 4.8.

`C/C(O)=C(\C#N)C(=O)Nc1ccc(C(F)(F)F)cc1` [Teriflunomide]: the “excitability to 1-s acoustic pulses” value worked out at 10.6.

For the compound `Cc1cn([C@H]2C=C[C@@H](CO)O2)c(=O)[nH]c1=O` [Stavudine], the “excitability to 1-s acoustic pulses” value amounted to 3.23.

In the case of `Cc1cc2c(s1)Nc1ccccc1N=C2N1CCN(C)CC1` [Olanzapine], the “excitability to 1-s acoustic pulses” value came to 3.32.

On to `O=C(Nc1c(Cl)cncc1Cl)c1ccc(OC(F)F)c(OCC2CC2)c1` [Roflumilast], for which the “excitability to 1-s acoustic pulses” value is 16.7.

As to `CNS(=O)(=O)Cc1ccc2[nH]cc(CCN(C)C)c2c1` [Sumatriptan succinate], the “excitability to 1-s acoustic pulses” value is -8.18.

Turning to `CC(C)N(CCCCOCC(=O)NS(C)(=O)=O)c1cnc(-c2ccccc2)c(-c2ccccc2)n1` [Selexipag], the “excitability to 1-s acoustic pulses” value was determined as 5.77.

`COc1cc([C@@H]2c3cc4c(cc3[C@@H](O[C@@H]3O[C@@H]5CO[C@@H](C)O[C@H]5[C@H](O)[C@H]3O)[C@H]3COC(=O)[C@H]23)OCO4)cc(OC)c1O` [Etoposide]: the “excitability to 1-s acoustic pulses” value was 9.69.

Regarding `O=C(NCC1CCCCN1)c1cc(OCC(F)(F)F)ccc1OCC(F)(F)F` (stereo not given) [Flecainide acetate], the “excitability to 1-s acoustic pulses” value worked out at 5.58.

Consider `COCCCOc1cc(C[C@@H](C[C@H](N)[C@@H](O)C[C@H](C(=O)NCC(C)(C)C(N)=O)C(C)C)C(C)C)ccc1OC` [Aliskiren hemifumarate], for which the “excitability to 1-s acoustic pulses” value is 12.2.

`Nc1nc(Cl)nc2c1ncn2[C@@H]1O[C@H](CO)[C@@H](O)[C@@H]1F` [Clofarabine]: the “excitability to 1-s acoustic pulses” value was 2.22.

For `CC(C)(C(=O)c1cccnc1)c1cccnc1` [Metyrapone], the “excitability to 1-s acoustic pulses” value was 12.2.

Consider `C[C@H]1C[C@@H]2[C@H]([C@@H](O)C[C@@]3(C)[C@H]2CC[C@]3(O)C(=O)CO)[C@@]2(C)C=CC(=O)C=C12` [Methylprednisolone], for which the “excitability to 1-s acoustic pulses” value came to 0.503.

Take `Cc1ccsc1C(=CCCN1CCC[C@@H](C(=O)O)C1)c1sccc1C` [Tiagabine hydrochloride]: the “excitability to 1-s acoustic pulses” value was -9.16.

Take `CN/C(=N\CCSCc1nc[nH]c1C)NC#N` [Cimetidine]: the “excitability to 1-s acoustic pulses” value is -2.12.

Regarding `NS(=O)(=O)c1cc(C(=O)O)c(NCc2ccco2)cc1Cl` [Furosemide], the “excitability to 1-s acoustic pulses” value was 0.211.
